“And” between values parts separate entries of the source, which are not always exact repeats. Equal values may be shown once. Records with an inconclusive call do not appear. The source made the active and inactive calls. Calls come from the whole dose curve; as a rule, active = well fitted inhibition curve with a large enough effect; inconclusive = small, poorly fitted or top-dose-only effect; inactive = flat fitted curve, though single readings scatter.
How the values were obtained:
[1] = tested on: CRL-7250; experiment: Cytotoxic Profiling of Annotated Libraries Using Quantitative High-Throughput Screening (AID 1296008); conditions: Five cell lines viability, CellTiter-Glo ATP luminescence, 48-72 h; max response: active compounds read low; for max response: % is set by controls: 0 for no effect and ±100 for the full control effect
In short: (§1)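 Compounds were pin-transferred onto cells and incubated 48 or 72 hr at 37 degree Celsius, 95% humidity. CellTiter-Glo was added, plates sat 10 min at room temperature, then ATP-coupled luminescence was imaged as the viability read-out.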

[2] = tested on: HEK293; experiment: as above; conditions: Five cell lines viability, CellTiter-Glo ATP luminescence, 48-72 h; max response: active compounds read low
In short: as §1

[3] = tested on: HaCat; experiment: as above; conditions: Five cell lines viability, CellTiter-Glo ATP luminescence, 48-72 h; max response: active compounds read low
In short: as §1

[4] = tested on: KB-3-1; experiment: as above; conditions: Five cell lines viability, CellTiter-Glo ATP luminescence, 48-72 h; max response: active compounds read low
In short: as §1

[5] = tested on: NIH3T3; experiment: as above; conditions: Five cell lines viability, CellTiter-Glo ATP luminescence, 48-72 h; max response: active compounds read low
In short: as §1

[6] = tested on: HEK293T; experiment: qHTS assay to identify novel small-molecules to repurpose for Merkel cell carcinoma treatment (AID 1296009); conditions: MCC and control cell lines, CellTiter-Glo viability, 72 h; at 44.8 µM (top of the series)
In short: (§2)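 qHTS format: cells treated with library compounds in DMSO across 8 (NPC) or 11 (MIPE) concentrations. Readout after 72 hr at 37 degree celsius was CellTiter-Glo luminescence.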

[7] = tested on: MCC-13; experiment: as above; conditions: MCC and control cell lines, CellTiter-Glo viability, 72 h; series mostly up to 46 µM
In short: as §2

[8] = tested on: MCC-26; experiment: as above; conditions: MCC and control cell lines, CellTiter-Glo viability, 72 h; series mostly up to 46 µM
In short: as §2

[9] = tested on: MKL-1; experiment: as above; conditions: MCC and control cell lines, CellTiter-Glo viability, 72 h; series mostly up to 46 µM
In short: as §2

[10] = tested on: MKL-2; experiment: as above; conditions: MCC and control cell lines, CellTiter-Glo viability, 72 h; series mostly up to 46 µM
In short: as §2

[11] = tested on: PC15; experiment: qHTS profiling for inhibitors of Plasmodium falciparum proliferation (AID 504749); note: potency is the fitted concentration of half-maximal effect; conditions: P. falciparum in erythrocytes, SYBR Green DNA, 72 h; series mostly up to 28.7 µM
In short: (§3)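 Parasite proliferation within erythrocytes, 72 h exposure. Endpoint: SYBR Green I fluorescence after overnight lysis at room temperature. Controls: 0.29 uM artemisinin, DMSO.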

[12] = tested on: PC26; experiment: as above; conditions: P. falciparum in erythrocytes, SYBR Green DNA, 72 h; series mostly up to 28.7 µM
In short: as §3

[13] = tested on: PC49; experiment: as above; conditions: P. falciparum in erythrocytes, SYBR Green DNA, 72 h; series mostly up to 28.7 µM
In short: as §3

[14] = tested on: SC27B; experiment: as above; conditions: P. falciparum in erythrocytes, SYBR Green DNA, 72 h; series mostly up to 28.7 µM
In short: as §3

[15] = tested on: TAB109; experiment: as above; conditions: P. falciparum in erythrocytes, SYBR Green DNA, 72 h; series mostly up to 28.7 µM
In short: as §3

[16] = tested on: TAB113; experiment: as above; conditions: P. falciparum in erythrocytes, SYBR Green DNA, 72 h; series mostly up to 28.7 µM
In short: as §3

[17] = tested on: TAB165; experiment: as above; conditions: P. falciparum in erythrocytes, SYBR Green DNA, 72 h; series mostly up to 28.7 µM
In short: as §3

[18] = tested on: W2; experiment: as above; conditions: P. falciparum in erythrocytes, SYBR Green DNA, 72 h; series mostly up to 28.7 µM
In short: as §3

[19] = tested on: HACAT; experiment: qHTS assay to identify novel small-molecules to repurpose for Merkel cell carcinoma treatment (AID 1296009); conditions: MCC and control cell lines, CellTiter-Glo viability, 72 h; at 44.8 µM (top of the series) unless noted
In short: as §2
Note: nearly all actives have a fitted effect of over 60% in size.

O=c1oc2ccccc2c(O)c1C(CC(O)c1ccc(-c2ccc(Br)cc2)cc1)c1ccccc1 (centres undefined)
inactive: max response [1] 0.6% | outcome [2] | max response [3] 4.03% | max response [4] 0.095% | max response [5] 0.0262% | outcome [6] | Potency [7] | Potency [8] | Potency [9] | Potency [10]

CC[N+]1(C)CCCC(OC(=O)C(O)(c2ccccc2)c2ccccc2)C1 (centres undefined)
inactive: Potency [11] | Potency [12] | Potency [13] | Potency [14] | Potency [15] | Potency [16] | Potency [17] | Potency [18] | max response [1] 2.5% | max response [2] -9.88% | max response [3] 1.89% | max response [4] 3.82% | outcome [5] | Potency [7] | Potency [9] | Potency [10]

Cc1cccc(C)c1NC1=NCCCS1
inactive: Potency [11] | Potency [14] | Potency [16] | max response [1] -7.18% | max response [2] -6.53% | max response [3] -7.27% | max response [4] -1.86% | max response [5] 1% | Potency [7] | Potency [8] | Potency [9] | Potency [10]
active: Potency [18] 4.26 µM

O=[N+]([O-])c1cc([As](=O)(O)O)ccc1O
inactive: max response [1] -0.161% | outcome [2] | max response [3] -8.07% | max response [4] -14.1% | outcome [5] | outcome [6] | Potency [7] | Potency [8] | Potency [9]
active: Potency [14] 3.55 µM | Potency [15] 3.16 µM | Potency [16] 3.16 µM | Potency [17] 3.55 µM | Potency [18] 2.56 µM

CCCN1CCC[C@@H]2Cc3[nH]ncc3C[C@H]21
inactive: Potency [12] | Potency [18] | max response [1] 4.64% | max response [2] -0.855% | max response [4] -4.95% | outcome [5] | Potency [7] | Potency [9] | Potency [10]

CC[C@@H](CO)NC(=O)[C@@H]1C=C2c3cccc4[nH]cc(c34)C[C@H]2N(C)C1
inactive: Potency [11] | Potency [12] | Potency [13] | Potency [14] | Potency [15] | Potency [16] | Potency [17] | Potency [18] | max response [1] -1.45% | max response [2] -3.34% | max response [3] -5.68% | max response [4] 37.2% | max response [5] -3.83% | Potency [7] | Potency [8] | Potency [9] | Potency [10]

O=C(O)c1ccc2[nH]cc(CCCCN3CC=C(c4ccccc4)CC3)c2c1
inactive: Potency [11] | Potency [12] | Potency [13] | Potency [14] | Potency [15] | Potency [16] | Potency [17] | max response [1] -7.24% | max response [2] -0.718% | outcome [3] | max response [4] -2.41% | outcome [5] | outcome [19] | Potency [7] | Potency [9] | Potency [10]

C=CCN1CC[C@]23c4c5ccc(O)c4O[C@H]2C(=O)CC[C@@]3(O)[C@H]1C5
inactive: max response [1] -3.06% | max response [2] -4.65% | max response [3] -19.7% | max response [4] -7.11% and -7.3% | max response [5] -3.86% | Potency [7] | Potency [9] | Potency [10]

NCCc1cc(O)c(O)cc1O
inactive: Potency [11] | Potency [12] | Potency [13] | Potency [14] | Potency [16] | Potency [17] | Potency [18] | max response [1] 3.51% | outcome [2] | outcome [3] | max response [4] 9.04% | outcome [5] | outcome [19] | outcome [6] | Potency [7] | Potency [9] | Potency [10]

O=P1(NCCCl)OCCCN1CCCl (centres undefined)
inactive: Potency [11] | Potency [12] | Potency [13] | Potency [14] | Potency [15] | Potency [16] | Potency [17] | max response [1] -12.2% | max response [2] 3.55% | outcome [3] | max response [4] 0.482% and 4.18% | max response [5] -11.2% and -20.7% | outcome [19] | Potency [7] | Potency [8] | Potency [9] | Potency [10]

CC(C)(N)Cc1ccc(Cl)cc1
inactive: Potency [11] | Potency [13] | Potency [14] | Potency [15] | Potency [16] | Potency [17] | max response [1] 0.791% | max response [2] 3.33% | outcome [3] | max response [4] -1.79% | outcome [5] | outcome [19] | Potency [7] | Potency [8] | Potency [9] | Potency [10]

Nc1ccncc1
inactive: Potency [11] | Potency [13] | Potency [14] | Potency [15] | Potency [16] | Potency [17] | Potency [18] | max response [1] 4.16% | max response [2] -0.798% | outcome [3] | max response [4] 14.9% | max response [5] 2.18% | outcome [19] | Potency [7] | Potency [9] | Potency [10]

— PubChem BioAssay (NCATS)
